Reference: publication PMC7862700, “An all-to-all approach to the identification of sequence-specific readers for epigenetic DNA modifications on cytosine”

What was measured:
Experiment in all cases: DAPPL (digital affinity profiling via proximity ligation, sequencing); 10 mM Tris-HCl pH 7.5, 50 mM NaCl, 1 mM DTT, 4% glycerol, room temperature, 30 min; GST-TFs on glutathione beads, 16-mer random dsDNA library, 0.1% formaldehyde crosslink after washing; high values mean tight binding
FLI1 = biological target: T1, FLI1 (Homo sapiens, UniProt Q01543 1-452); conditions: protein: recombinant; tags: N-terminal GST; dsDNA, one strand shown
T1 sequence: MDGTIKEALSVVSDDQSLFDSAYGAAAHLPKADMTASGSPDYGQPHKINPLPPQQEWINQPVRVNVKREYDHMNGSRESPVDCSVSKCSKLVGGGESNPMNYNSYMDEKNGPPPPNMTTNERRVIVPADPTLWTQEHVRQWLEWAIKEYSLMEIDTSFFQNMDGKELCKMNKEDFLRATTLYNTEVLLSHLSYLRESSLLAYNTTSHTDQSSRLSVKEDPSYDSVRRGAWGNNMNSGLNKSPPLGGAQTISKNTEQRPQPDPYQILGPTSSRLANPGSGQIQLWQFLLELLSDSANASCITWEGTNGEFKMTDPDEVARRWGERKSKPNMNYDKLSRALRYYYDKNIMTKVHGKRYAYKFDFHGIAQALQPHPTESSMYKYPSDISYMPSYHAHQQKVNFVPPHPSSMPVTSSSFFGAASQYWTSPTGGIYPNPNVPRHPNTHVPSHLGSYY
How it was run: (§1)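 GST fusions of human transcription factors were expressed in yeast and captured with glutathione beads. Once given DNA barcodes and pooled alongside a tag-only sample, they were incubated for 30 min at room temperature with 200 nmole of a random double-stranded 16-mer DNA library in Tris/NaCl/DTT/glycerol buffer, then washed, crosslinked (0.1% formaldehyde), proximity-ligated, PCR-amplified and sequenced on an Illumina NextSeq500. The binding signal of each hexamer is its read frequency for a factor divided by its frequency for the tag-only sample.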

ELK1 = biological target: T2, ELK1 (Homo sapiens, UniProt P19419 1-428); conditions: protein: recombinant; tags: N-terminal GST; dsDNA, one strand shown
T2 sequence: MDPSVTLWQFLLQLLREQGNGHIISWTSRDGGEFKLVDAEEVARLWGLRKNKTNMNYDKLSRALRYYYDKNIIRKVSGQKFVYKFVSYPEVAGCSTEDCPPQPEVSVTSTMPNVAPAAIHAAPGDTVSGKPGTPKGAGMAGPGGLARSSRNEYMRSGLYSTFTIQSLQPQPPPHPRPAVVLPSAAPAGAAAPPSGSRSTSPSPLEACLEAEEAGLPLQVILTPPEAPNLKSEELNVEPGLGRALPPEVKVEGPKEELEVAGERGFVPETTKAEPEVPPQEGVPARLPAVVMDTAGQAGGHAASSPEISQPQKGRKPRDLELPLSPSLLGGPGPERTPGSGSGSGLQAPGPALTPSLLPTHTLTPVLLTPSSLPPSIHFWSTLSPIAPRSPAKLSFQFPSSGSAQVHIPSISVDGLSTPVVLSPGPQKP
How it was run: as §1

GABPA = biological target: T3, GABPA (Homo sapiens, UniProt Q06546 1-454); conditions: protein: recombinant; tags: N-terminal GST; dsDNA, one strand shown
T3 sequence: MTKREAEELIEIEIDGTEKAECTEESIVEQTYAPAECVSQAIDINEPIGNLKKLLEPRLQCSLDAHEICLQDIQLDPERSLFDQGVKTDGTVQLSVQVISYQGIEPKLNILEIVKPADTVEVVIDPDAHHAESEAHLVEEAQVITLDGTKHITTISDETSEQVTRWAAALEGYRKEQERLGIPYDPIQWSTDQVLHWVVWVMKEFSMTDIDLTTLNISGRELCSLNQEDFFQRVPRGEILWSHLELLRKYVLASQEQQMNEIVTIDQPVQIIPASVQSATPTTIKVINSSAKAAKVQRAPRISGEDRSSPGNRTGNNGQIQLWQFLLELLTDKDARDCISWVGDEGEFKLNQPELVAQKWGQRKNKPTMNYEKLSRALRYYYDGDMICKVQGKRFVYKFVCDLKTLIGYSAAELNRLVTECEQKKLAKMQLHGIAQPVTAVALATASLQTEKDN
How it was run: as §1

ERG = biological target: T4, ERG (Homo sapiens, UniProt P11308 1-479); conditions: protein: recombinant; tags: N-terminal GST; dsDNA, one strand shown
T4 sequence: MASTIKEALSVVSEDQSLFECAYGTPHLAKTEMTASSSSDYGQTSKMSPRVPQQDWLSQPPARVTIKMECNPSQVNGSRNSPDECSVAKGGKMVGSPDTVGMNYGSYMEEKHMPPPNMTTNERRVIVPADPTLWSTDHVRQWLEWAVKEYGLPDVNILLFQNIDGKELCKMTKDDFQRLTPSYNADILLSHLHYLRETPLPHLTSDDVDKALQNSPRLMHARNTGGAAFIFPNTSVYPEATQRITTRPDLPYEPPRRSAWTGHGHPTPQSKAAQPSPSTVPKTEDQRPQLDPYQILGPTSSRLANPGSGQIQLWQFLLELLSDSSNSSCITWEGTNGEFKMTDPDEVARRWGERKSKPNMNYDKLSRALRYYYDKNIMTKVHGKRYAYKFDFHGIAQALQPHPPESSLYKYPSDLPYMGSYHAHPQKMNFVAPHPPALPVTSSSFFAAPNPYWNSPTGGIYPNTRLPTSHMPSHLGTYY
How it was run: as §1

ELF1 = ELF1 (Homo sapiens, UniProt P32519 1-619); conditions: protein: recombinant; tags: N-terminal GST; dsDNA, one strand shown
How it was run: as §1

EHF = biological target: T5, EHF (Homo sapiens, UniProt Q9NZC4 1-300); conditions: protein: recombinant; tags: N-terminal GST; dsDNA, one strand shown
T5 sequence: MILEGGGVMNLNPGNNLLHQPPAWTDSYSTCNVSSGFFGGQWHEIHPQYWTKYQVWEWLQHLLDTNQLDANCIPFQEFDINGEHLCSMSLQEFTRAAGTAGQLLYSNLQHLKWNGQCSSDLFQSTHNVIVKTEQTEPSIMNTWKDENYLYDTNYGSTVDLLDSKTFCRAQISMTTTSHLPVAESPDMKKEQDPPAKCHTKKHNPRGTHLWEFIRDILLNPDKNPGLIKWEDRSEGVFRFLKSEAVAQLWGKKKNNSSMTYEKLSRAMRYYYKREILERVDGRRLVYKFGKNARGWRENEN
How it was run: as §1

SPI1 = SPI1 (Homo sapiens, UniProt P17947 1-270); conditions: protein: recombinant; tags: N-terminal GST; dsDNA, one strand shown
How it was run: as §1

SPIB = SPIB (Homo sapiens, UniProt Q01892 1-262); conditions: protein: recombinant; tags: N-terminal GST; dsDNA, one strand shown
How it was run: as §1

ETV5 = ETV5 (Homo sapiens, UniProt P41161 1-510); conditions: protein: recombinant; tags: N-terminal GST; dsDNA, one strand shown
How it was run: as §1

HSF1 = HSF1 (Homo sapiens, UniProt Q00613 1-529); conditions: protein: recombinant; tags: N-terminal GST; chain copies: 3; dsDNA, one strand shown
How it was run: as §1

SPIC = biological target: T6, SPIC (Homo sapiens, UniProt Q8N5J4 1-248); conditions: protein: recombinant; tags: N-terminal GST; dsDNA, one strand shown
T6 sequence: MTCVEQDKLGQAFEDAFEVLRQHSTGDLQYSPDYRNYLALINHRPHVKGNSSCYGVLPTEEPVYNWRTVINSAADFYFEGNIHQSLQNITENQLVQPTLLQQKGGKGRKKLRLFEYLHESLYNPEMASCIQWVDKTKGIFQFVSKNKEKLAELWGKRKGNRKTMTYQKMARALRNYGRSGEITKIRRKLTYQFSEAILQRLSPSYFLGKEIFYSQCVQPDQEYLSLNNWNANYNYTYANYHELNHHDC
How it was run: as §1

ELF4 = ELF4 (Homo sapiens, UniProt Q99607 1-663); conditions: protein: recombinant; tags: N-terminal GST; dsDNA, one strand shown
How it was run: as §1

ELK4 = biological target: T7, ELK4 (Homo sapiens, UniProt P28324-2 1-405); conditions: protein: recombinant; tags: N-terminal GST; dsDNA, one strand shown
T7 sequence: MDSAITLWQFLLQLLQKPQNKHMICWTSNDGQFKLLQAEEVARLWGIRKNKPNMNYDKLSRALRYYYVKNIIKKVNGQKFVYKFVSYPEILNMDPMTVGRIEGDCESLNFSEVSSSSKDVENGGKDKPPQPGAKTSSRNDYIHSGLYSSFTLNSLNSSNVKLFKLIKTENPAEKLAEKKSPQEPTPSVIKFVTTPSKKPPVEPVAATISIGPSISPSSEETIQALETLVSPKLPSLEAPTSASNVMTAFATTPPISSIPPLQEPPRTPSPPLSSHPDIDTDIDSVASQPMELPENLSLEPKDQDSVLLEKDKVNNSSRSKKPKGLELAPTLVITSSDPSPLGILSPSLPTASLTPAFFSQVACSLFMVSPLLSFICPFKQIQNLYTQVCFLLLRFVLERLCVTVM
How it was run: as §1

ETV2 = biological target: T8, ETV2 (Homo sapiens, UniProt O00321 1-342); conditions: protein: recombinant; tags: N-terminal GST; dsDNA, one strand shown
T8 sequence: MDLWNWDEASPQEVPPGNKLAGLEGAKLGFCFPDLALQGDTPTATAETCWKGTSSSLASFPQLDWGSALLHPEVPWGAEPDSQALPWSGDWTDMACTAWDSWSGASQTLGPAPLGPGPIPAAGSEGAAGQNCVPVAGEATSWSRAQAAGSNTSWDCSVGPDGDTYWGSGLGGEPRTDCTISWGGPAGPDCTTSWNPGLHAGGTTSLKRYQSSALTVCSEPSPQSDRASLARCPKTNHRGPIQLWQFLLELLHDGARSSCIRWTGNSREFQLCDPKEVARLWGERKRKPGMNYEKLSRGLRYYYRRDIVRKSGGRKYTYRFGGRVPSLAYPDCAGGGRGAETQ
How it was run: as §1

CRX = CRX (Homo sapiens, UniProt O43186 1-299); conditions: protein: recombinant; tags: N-terminal GST; dsDNA, one strand shown
How it was run: as §1

ETV1 = ETV1 (Homo sapiens, UniProt P50549 1-477); conditions: protein: recombinant; tags: N-terminal GST; dsDNA, one strand shown
How it was run: as §1

SPIB, sequence (Q01892 whole entry): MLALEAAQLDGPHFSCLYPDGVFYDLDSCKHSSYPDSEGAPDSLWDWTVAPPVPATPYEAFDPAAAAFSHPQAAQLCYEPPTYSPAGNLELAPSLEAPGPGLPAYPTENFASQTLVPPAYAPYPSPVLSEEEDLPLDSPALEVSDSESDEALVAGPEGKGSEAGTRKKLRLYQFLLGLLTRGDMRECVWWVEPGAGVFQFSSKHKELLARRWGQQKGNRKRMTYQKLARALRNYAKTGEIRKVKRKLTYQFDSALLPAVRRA
CRX, sequence (O43186 whole entry): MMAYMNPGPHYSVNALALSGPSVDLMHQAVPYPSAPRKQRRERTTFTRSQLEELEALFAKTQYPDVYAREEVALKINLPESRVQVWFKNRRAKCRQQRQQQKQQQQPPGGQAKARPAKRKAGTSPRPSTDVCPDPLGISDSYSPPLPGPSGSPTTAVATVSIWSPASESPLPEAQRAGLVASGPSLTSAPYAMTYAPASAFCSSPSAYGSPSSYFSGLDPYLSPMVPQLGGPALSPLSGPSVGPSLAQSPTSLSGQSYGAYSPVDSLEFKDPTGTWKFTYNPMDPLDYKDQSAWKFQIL
ELF4, sequence (Q99607 whole entry): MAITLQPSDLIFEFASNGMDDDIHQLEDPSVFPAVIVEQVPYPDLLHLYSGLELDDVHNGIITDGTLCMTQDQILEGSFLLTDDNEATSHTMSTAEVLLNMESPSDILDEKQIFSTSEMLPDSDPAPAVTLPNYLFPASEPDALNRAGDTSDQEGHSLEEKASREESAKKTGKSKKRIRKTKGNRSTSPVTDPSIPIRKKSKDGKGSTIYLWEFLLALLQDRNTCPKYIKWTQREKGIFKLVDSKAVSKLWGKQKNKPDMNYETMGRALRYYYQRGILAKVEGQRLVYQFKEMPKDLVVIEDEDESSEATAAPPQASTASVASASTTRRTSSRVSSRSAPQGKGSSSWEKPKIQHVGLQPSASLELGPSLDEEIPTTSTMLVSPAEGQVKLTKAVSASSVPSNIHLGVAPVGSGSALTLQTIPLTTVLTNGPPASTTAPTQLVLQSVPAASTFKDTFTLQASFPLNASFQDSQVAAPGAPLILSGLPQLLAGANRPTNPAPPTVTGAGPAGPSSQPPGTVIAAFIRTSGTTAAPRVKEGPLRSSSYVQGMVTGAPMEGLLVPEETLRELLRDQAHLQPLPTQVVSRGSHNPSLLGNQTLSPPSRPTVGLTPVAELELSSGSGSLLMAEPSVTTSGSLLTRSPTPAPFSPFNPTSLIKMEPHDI
HSF1, sequence (Q00613 whole entry): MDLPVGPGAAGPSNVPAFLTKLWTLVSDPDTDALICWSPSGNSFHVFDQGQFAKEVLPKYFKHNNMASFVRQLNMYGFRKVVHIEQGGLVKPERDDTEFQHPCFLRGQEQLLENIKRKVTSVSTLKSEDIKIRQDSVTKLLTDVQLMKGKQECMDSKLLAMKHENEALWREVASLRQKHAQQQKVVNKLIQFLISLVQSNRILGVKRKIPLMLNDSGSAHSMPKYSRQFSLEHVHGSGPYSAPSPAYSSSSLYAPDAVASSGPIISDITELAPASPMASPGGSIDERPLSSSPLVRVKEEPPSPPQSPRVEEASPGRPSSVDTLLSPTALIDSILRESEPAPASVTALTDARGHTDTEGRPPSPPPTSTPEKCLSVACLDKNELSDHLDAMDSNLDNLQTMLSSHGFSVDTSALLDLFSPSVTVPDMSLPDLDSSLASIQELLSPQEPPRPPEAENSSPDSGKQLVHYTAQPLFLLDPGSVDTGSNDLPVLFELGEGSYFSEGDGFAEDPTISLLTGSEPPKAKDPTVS
ELF1, sequence (P32519 whole entry): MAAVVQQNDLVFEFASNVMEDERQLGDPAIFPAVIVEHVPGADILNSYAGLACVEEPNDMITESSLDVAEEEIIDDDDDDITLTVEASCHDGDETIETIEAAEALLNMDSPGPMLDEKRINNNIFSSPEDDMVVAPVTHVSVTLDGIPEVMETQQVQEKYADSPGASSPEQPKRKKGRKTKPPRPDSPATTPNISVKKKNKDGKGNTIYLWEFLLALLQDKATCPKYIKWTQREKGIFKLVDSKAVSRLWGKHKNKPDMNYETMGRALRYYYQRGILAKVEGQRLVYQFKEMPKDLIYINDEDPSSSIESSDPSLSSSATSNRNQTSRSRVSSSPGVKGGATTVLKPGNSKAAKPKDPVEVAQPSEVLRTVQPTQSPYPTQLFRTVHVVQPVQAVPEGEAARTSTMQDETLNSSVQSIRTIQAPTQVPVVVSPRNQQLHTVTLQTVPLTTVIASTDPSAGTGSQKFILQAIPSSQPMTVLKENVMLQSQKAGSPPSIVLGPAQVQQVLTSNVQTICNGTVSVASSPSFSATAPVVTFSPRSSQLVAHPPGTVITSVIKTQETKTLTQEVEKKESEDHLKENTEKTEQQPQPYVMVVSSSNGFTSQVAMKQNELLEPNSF
ETV1, sequence (P50549 whole entry): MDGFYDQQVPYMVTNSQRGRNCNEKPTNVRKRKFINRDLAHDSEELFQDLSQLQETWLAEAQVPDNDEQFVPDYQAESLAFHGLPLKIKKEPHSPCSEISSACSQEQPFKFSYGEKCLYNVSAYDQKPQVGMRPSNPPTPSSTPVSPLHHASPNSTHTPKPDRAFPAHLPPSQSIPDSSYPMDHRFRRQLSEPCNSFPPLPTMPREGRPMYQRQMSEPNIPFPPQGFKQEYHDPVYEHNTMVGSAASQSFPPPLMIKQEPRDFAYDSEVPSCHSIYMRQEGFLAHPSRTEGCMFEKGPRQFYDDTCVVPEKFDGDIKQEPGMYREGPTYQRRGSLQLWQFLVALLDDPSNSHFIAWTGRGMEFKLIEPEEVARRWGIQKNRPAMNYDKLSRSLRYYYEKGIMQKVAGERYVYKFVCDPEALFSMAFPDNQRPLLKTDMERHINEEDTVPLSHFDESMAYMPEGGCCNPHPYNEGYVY
ETV5, sequence (P41161 whole entry): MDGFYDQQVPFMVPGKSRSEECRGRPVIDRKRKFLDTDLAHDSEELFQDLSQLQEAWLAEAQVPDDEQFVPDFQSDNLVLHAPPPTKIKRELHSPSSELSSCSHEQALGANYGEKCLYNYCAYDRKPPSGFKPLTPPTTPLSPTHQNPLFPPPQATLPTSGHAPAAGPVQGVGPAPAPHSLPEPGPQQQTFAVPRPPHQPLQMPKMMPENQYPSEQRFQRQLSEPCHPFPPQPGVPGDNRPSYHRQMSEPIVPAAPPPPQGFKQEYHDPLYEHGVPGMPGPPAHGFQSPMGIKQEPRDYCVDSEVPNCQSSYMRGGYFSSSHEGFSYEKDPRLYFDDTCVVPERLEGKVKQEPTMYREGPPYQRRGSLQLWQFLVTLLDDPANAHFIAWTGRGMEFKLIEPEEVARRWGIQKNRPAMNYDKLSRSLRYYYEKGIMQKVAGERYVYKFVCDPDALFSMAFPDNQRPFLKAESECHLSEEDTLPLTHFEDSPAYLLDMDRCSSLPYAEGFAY

TTAGCG
binding signal (FLI1): 1.05 fold enrichment (6-mer frequency, TF over GST control)
binding signal (ELK1): 1.04 fold enrichment (6-mer frequency, TF over GST control)
binding signal (GABPA): 1.03 fold enrichment (6-mer frequency, TF over GST control)
binding signal (ERG): 1.05 fold enrichment (6-mer frequency, TF over GST control)
binding signal (ELF1): 1.09 fold enrichment (6-mer frequency, TF over GST control)
binding signal (EHF): 1.06 fold enrichment (6-mer frequency, TF over GST control)
binding signal (SPI1): 1 fold enrichment (6-mer frequency, TF over GST control)
binding signal (SPIB): 1.13 fold enrichment (6-mer frequency, TF over GST control)
binding signal (ETV5): 1 fold enrichment (6-mer frequency, TF over GST control)
binding signal (HSF1): 1.49 fold enrichment (6-mer frequency, TF over GST control)
binding signal (SPIC): 1.03 fold enrichment (6-mer frequency, TF over GST control)
binding signal (ELF4): 1.14 fold enrichment (6-mer frequency, TF over GST control)
binding signal (ELK4): 1.05 fold enrichment (6-mer frequency, TF over GST control)
binding signal (ETV2): 1.14 fold enrichment (6-mer frequency, TF over GST control)
binding signal (CRX): 2.24 fold enrichment (6-mer frequency, TF over GST control)
binding signal (ETV1): 1.07 fold enrichment (6-mer frequency, TF over GST control)
